# Test results taken from the supplement of paper PMC8047044.
# Where a name gives a salt, the structure may show the parent alone.
# Assays:
# Neuro-2a [1] = assay: neurite formation score, plate-normalized to DMSO control mean 5.04 (score (0-8 scale)); higher = more or longer neurites; conditions: 1 µM
# Method: (§1)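 Neuro-2a mouse neuroblastoma cells in PLL-coated 96-well plates were pre-treated for 1 h in DMEM(+) with each kinase inhibitor at 1 µM, then switched to serum-free DMEM(-) with inhibitor to induce neurite outgrowth and fixed about 2-3 h later. Three blinded observers scored neurite formation from 0 (no neurites) to 8 (long neurites on almost all cells).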
# Neuro-2a [2] = assay: as above; conditions: 0.1 µM
# Method: as §1, with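 “at 0.1” for “at 1”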
Compound,neurite formation score (Neuro-2a [1]),neurite formation score (Neuro-2a [2])
N#CC1(c2ccc(NC(=O)c3cccnc3NCc3ccncc3)cc2)CCCC1 [Apatinib],4.54,4.08
CN1CCN(c2ccc(Nc3cc(-c4cccc(-n5ccc6cc(C7CC7)cc(F)c6c5=O)c4CO)cn(C)c3=O)nc2)CC1,5.63,4.58
COc1ccc(-c2cnc3c(-c4cccc5ncccc45)cnn3c2)cc1,3.88,2.08
C1=N/C2=N/c3ccc(OCCN4CCCC4)c(c3)COC/C=C/COCc3cccc(c3)C(=C1)N2 [Pacritinib],2.29,4.92
CNC(=O)c1nn(C)c2c1C(C)(C)Cc1cnc(Nc3ccc(N4CCN(C)CC4)cc3)nc1-2,3.29,4.58
CSc1cccc(Nc2ncc3cc(-c4c(Cl)cccc4Cl)c(=O)n(C)c3n2)c1,0.626,3.92
COc1ccc(CNC(=O)Nc2ncc([N+](=O)[O-])s2)cc1,4.91,4.71
CCCS(=O)(=O)Nc1ccc(F)c(C(=O)c2c[nH]c3ncc(Cl)cc23)c1F,2.91,4.38
O=C1c2ccccc2-c2n[nH]c3cccc1c23,4.02,3.92
CNC(=O)c1ccccc1Nc1nc(Nc2ccc(N3CCOCC3)cc2OC)ncc1Cl,4.29,4.58
CNC(=O)c1ccccc1Nc1cc(Nc2ccc(N3CCOCC3)cc2OC)ncc1C(F)(F)F,5.02,5.58
Cc1ccccc1CN1C2=NCCN2C(=O)C2=C1CCN(Cc1ccccc1)C2,4.63,4.25
Fc1cc(-c2cccc3ncc(-c4cnn(C5CCNCC5)c4)nc23)cc(F)c1CN1CCOCC1,4.47,4.09
NC1(c2ccc(-c3nc4ccn5c(=O)[nH]nc5c4cc3-c3ccccc3)cc2)CCC1 [MK-2206 dihydrochloride],4.24,4.71
CCOc1ccc(Nc2ccc(/C(=C3C=C/C(=[N+](/CC)Cc4cccc(S(=O)(=O)[O-])c4)C=C/3C)c3ccc(N(CC)Cc4cccc(S(=O)(=O)O)c4)cc3C)cc2)cc1 [Brilliant Blue G],5.21,2.08
CC[C@@H]1C(=O)N(C)c2cnc(Nc3ccc(C(=O)N[C@H]4CC[C@H](N5CCN(CC6CC6)CC5)CC4)cc3OC)nc2N1C(C)C [BI6727 (Volasertib)],5.29,4.25

Compound,neurite formation score (Neuro-2a [1]),neurite formation score (Neuro-2a [2])
CN1CCC(Nc2nc(Nc3ccc(Oc4ccccc4)cc3)c3c(=O)[nH]cc(Br)c3n2)CC1,3.29,4.25
"CCCCCCCCCCCC(=O)OCC(CO)OC(=O)CCCCCCCCCCC (centres undefined) [1,2-Dilauroyl-sn-glycerol]",4.54,5.08
COc1ccc(-c2cc3c(C)nc(N)nc3n([C@H]3CC[C@H](OCCO)CC3)c2=O)cn1,3.96,4.92
Cc1cc(C)c(/C=C2\C(=O)Nc3ccccc32)[nH]1 [Semaxanib (SU5416)],4.54,5.42
CN1CCN(CCOc2cc(OC3CCOCC3)c3c(Nc4c(Cl)ccc5c4OCO5)ncnc3c2)CC1 [Saracatinib (AZD0530)],4.91,3.38
Cc1cc2c(F)c(Oc3ncnn4cc(OC[C@@H](C)O)c(C)c34)ccc2[nH]1,4.57,4.38
Cc1cc(O)c2c(c1)C(=O)c1cccc(O)c1C2=O [Chrysophanol],4.8,4.76
Cn1cc(-c2ccc3ncc(Cc4ccc5ncccc5c4)n3n2)cn1,4.63,4.92
CC(C)(O)CC(=O)NCCn1ccc2ncnc(Nc3ccc(Oc4cccc(C(F)(F)F)c4)c(Cl)c3)c21,5.14,4.42
CN(C)CCCn1cc(C2=C(c3c[nH]c4ccccc34)C(=O)NC2=O)c2ccccc21,5.24,5.54
CNC(=O)c1cc(Oc2ccc(NC(=O)Nc3ccc(Cl)c(C(F)(F)F)c3)cc2)ccn1 [Sorafenib Tosylate],4.57,3.54
N#Cc1c(Oc2ccc(F)c(NC(=O)Cc3cccc(C(F)(F)F)c3)c2)ccc2nc(NC(=O)C3CC3)sc12,1.9,4.54
C=CC(=O)Nc1cccc(Nc2nc(Nc3ccc(N4CCN(C(C)=O)CC4)cc3OC)ncc2C(F)(F)F)c1,4.24,3.71
Cc1ccc(NC(=O)c2ccc(CN3CCN(C)CC3)cc2)cc1Nc1nccc(-c2cccnc2)n1 [Imatinib (STI571)],4.54,1.42
C[C@@H]1CN(CC(=O)Nc2ccc3c(c2)Cc2cccc(-c4cc(=O)cc(N5CCOCC5)o4)c2S3)C[C@H](C)O1,3.9,5.21
CN1CCN(c2cccc(Nc3nc4c(-c5ccc(S(C)(=O)=O)cc5)cccn4n3)c2)CC1,4.69,4.25
